# From PubChem BioAssay (EPA / NIEHS)
# Records with an inconclusive call do not appear. Activity calls are given as the source filed them. Rule for the calls: active = hit-call score of the fitted dose curve at least 0.9, where 1 is the maximum; inconclusive = response in the unintended direction; inactive = score below 0.9.
# Assays:
# [1] = target: human Matrix Metalloproteinase-1 (MMP1), MMP1 (gene 4312) (UniProt P03956); assay: NVS_ENZ_hMMP1: NovaScreen (NVS) Enzymatic Assay for human Matrix Metalloproteinase-1 (MMP1) (AID 2283181)
# In short: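 Cell-free fluorescent substrate assay of human MMP1, read after 1 h. A single 25 uM duplicate screen was followed by concentration series to a maximum of 50 uM for actives meeting threshold; inhibition analysed against DMSO baseline.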
# [2] = target: human NIMA (Never In Mitosis Gene A)-Related Kinase 2 (NEK2), NEK2 (gene 4751) (UniProt P51955); assay: NVS_ENZ_hNEK2: NovaScreen (NVS) Enzymatic Assay for human NIMA (Never In Mitosis Gene A)-Related Kinase 2 (NEK2) (AID 2283188)
# In short: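 Compounds were first screened in duplicate at 25 uM, with actives followed up in concentration series. Recombinant NEK2 activity, cell-free, was read 1 h after dosing by fluorescence intensity after mobility-shift separation. Signal loss was scored against DMSO.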
# [3] = target: rat Monoamine Oxidase, MAO-B, Peripheral (MAOBP), Maob (gene 25750) (UniProt P19643); assay: NVS_ENZ_rMAOBP: NovaScreen (NVS) Enzymatic Assay for rat Monoamine Oxidase, MAO-B, Peripheral (MAOBP) (AID 2283242)
# [4] = test system: rat Monoamine Oxidase, MAO-A, Central (MAOAC), gene 29253; assay: NVS_ENZ_rMAOAC: NovaScreen (NVS) Enzymatic Assay for rat Monoamine Oxidase, MAO-A, Central (MAOAC) (AID 2283243);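 note: potency refers to inhibition seen as signal drop below DMSO baseline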
# In short: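 Scintillation read-out of MAO-A activity in rat brain lysate, 1.5 h post-dosing. Primary single-concentration screen: 25 uM, duplicate; actives re-tested in concentration series. DMSO = negative control/baseline.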
# [5] = target: human Phosphatase and Tensin Homolog (PTEN), PTEN (gene 5728) (UniProt P60484); assay: NVS_ENZ_hPTEN: NovaScreen (NVS) Enzymatic Assay for human Phosphatase and Tensin Homolog (PTEN) (AID 2283203)
# In short: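 Loss of fluorescent product signal after mobility-shift separation reports PTEN activity, recombinant human enzyme, 1 h after compound addition. Single 25 uM duplicate screen, then concentration-response on actives; DMSO baseline.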
# [6] = target: human p21 Activated Kinase 4 (PAK4), PAK4 (gene 10298) (UniProt O96013); assay: NVS_ENZ_hPAK4: NovaScreen (NVS) Enzymatic Assay for human p21 Activated Kinase 4 (PAK4) (AID 2283189)
# In short: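 Extracted PAK4 enzyme activity read by fluorescence with mobility-shift separation 1 h after chemical addition. Duplicate single-concentration screen at 25 uM, DMSO as negative control.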
# [7] = target: bovine Gamma-Aminobutyric Acid Type A Receptor BDZ, alpha 1 site (GABARa1), GABRA1 (gene 780973) (UniProt P08219); assay: NVS_LGIC_bGABARa1: NovaScreen (NVS) Ligand-Gated Ion Channel Assay for bovine Gamma-Aminobutyric Acid Type A Receptor BDZ, alpha 1 site (GABARa1) (AID 2283321)
# In short: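 Bovine cortex membrane preparation, benzodiazepine site on GABA-A alpha1; specific radioligand displacement read after 0.75 h by filtration and scintillation. Screen at 25 uM, then singleton titrations up to 50 uM; DMSO baseline.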
# [8] = target: human Protein Tyrosine Phosphatase Receptor Type C (PTPRC), PTPRC (gene 5788) (UniProt P08575); assay: NVS_ENZ_hPTPRC: NovaScreen (NVS) Enzymatic Assay for human Protein Tyrosine Phosphatase Receptor Type C (PTPRC) (AID 2283212)
# In short: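 Absorbance-based phosphatase activity of human PTPRC protein extracted from yeast was measured 1 h post-dosing. Compounds first tested at 25 uM in duplicate, then those passing threshold in singleton concentration series to 50 uM.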
# [9] = target: rat Neurotensin Receptor (NTS), Ntsr1 (gene 366274) (UniProt P20789); assay: NVS_GPCR_rNTS: NovaScreen (NVS) G Protein-Coupled Receptor Assay for rat Neurotensin Receptor (NTS) (AID 2283308)
# In short: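 Single-point duplicates at 25 uM, then concentration series to 50 uM max for hits, measured radioligand displacement on rat forebrain membrane preparations. Bound label counted by filtration scintillation at 1 h; signal loss relative to DMSO fitted.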
# [10] = test system: rat Monoamine Oxidase, MAO-A, Peripheral (MAOAP), gene 29253; assay: NVS_ENZ_rMAOAP: NovaScreen (NVS) Enzymatic Assay for rat Monoamine Oxidase, MAO-A, Peripheral (MAOAP) (AID 2283237)
# In short: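 Scintillation counting tracked MAO-A activity in a cell-free rat liver mitochondrial membrane prep, read 1.17 hours after compound addition. Single-point duplicate testing at 25 uM preceded concentration-response follow-up; activity was fitted relative to DMSO.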
# [11] = target: rat Oxytocin Receptor (OXT), Oxtr (gene 25342) (UniProt P70536); assay: NVS_GPCR_rOXT: NovaScreen (NVS) G Protein-Coupled Receptor Assay for rat Oxytocin Receptor (OXT) (AID 2283330)
# In short: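 Binding to rat uterine membrane receptor was followed by scintillation counting of filter-trapped radioligand after 1 h. A 25 uM duplicate single-point screen preceded concentration series with a top of 50 uM. Signal loss was analysed relative to DMSO.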
# [12] = target: rat Acetylcholinesterase (AChE), Ache (gene 83817) (UniProt P37136); assay: NVS_ENZ_rAChE: NovaScreen (NVS) Enzymatic Assay for rat Acetylcholinesterase (AChE) (AID 2283233)
# In short: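 Compounds first screened at 25 uM in duplicate, then those passing threshold tested in concentration series up to 50 uM, against AChE from rat brain membranes. Enzyme activity read by absorbance at 0.33 h; inhibition scored versus DMSO.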
# [13] = target: human Raf-1 Proto-Oncogene, serine/threonine Kinase (RAF1), RAF1 (gene 5894) (UniProt P04049); assay: NVS_ENZ_hRAF1: NovaScreen (NVS) Enzymatic Assay for human Raf-1 Proto-Oncogene, serine/threonine Kinase (RAF1) (AID 2283216)
# In short: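 Single-point screening at 25 uM (duplicate), followed by singleton concentration-response to 50 uM maximum for chemicals exceeding threshold. Enzyme activity from fluorescent substrate-product mobility-shift separation after 1 h, relative to DMSO.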
# [14] = target: rat Monoamine Oxidase, MAO-B, Central (MAOBC), Maob (gene 25750) (UniProt P19643); assay: NVS_ENZ_rMAOBC: NovaScreen (NVS) Enzymatic Assay for rat Monoamine Oxidase, MAO-B, Central (MAOBC) (AID 2283238)
# In short: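 Actives from a duplicate 25 uM screen went on to singleton concentration-response with a 50 uM maximum. Enzyme source was rat brain tissue MAO-B, assayed cell-free. Radiolabelled product was counted by scintillation 1.17 h post-dose, with signal loss relative to DMSO.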
# [15] = target: human Tyrosine Protein Kinase Receptor Tie-2 (Tie2), TEK (gene 7010) (UniProt Q02763); assay: NVS_ENZ_hTie2: NovaScreen (NVS) Enzymatic Assay for human Tyrosine Protein Kinase Receptor Tie-2 (Tie2) (AID 2283225)
# In short: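 Substrate and product were separated by mobility shift and detected by fluorescence after a 1-hour reaction with recombinant Tie2. Chemicals passing a 25 uM single-point screen were titrated to a maximum of 50 uM. Results were normalized to DMSO baseline.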
# [16] = target: Voltage-dependent N-type calcium channel subunit alpha-1B (Rattus norvegicus) (UniProt Q02294); assay: NVS_IC_rCaChN: NovaScreen (NVS) Ion Channel Assay for rat Calcium Channel, Type N (CaChN) (AID 2283317)
# [17] = target: human Protein Tyrosine Phosphatase Non-receptor Type 2 (PTPN2), PTPN2 (gene 5771) (UniProt P17706); assay: NVS_ENZ_hPTPN2: NovaScreen (NVS) Enzymatic Assay for human Protein Tyrosine Phosphatase Non-receptor Type 2 (PTPN2) (AID 2283207)
# In short: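 Activity measured as fluorescence after mobility-shift separation of substrate and product, 1 h after compound. Duplicate single-point 25 uM primary testing, concentration series for actives; inhibition scored as signal loss relative to DMSO baseline.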
# Sequence of human Raf-1 Proto-Oncogene, serine/threonine Kinase (RAF1), RAF1 (gene 5894) (P04049 whole entry, looked up): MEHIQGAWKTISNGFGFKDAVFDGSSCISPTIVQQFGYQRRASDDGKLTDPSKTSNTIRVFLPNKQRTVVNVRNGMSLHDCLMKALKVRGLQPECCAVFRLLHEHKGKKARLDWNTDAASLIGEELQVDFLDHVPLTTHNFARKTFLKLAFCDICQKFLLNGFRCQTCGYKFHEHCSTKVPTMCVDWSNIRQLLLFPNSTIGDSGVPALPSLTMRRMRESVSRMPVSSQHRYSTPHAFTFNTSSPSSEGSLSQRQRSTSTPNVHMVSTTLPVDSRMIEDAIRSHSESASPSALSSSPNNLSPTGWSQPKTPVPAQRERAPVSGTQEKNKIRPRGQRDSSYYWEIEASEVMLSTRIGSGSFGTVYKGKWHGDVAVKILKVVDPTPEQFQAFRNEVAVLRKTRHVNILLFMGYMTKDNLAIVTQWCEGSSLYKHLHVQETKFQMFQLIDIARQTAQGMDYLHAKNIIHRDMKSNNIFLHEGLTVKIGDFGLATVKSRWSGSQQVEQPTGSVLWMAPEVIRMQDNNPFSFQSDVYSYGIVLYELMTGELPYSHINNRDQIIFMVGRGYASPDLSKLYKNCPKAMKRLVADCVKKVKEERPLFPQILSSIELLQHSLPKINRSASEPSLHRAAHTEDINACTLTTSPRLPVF
# Sequence of human Protein Tyrosine Phosphatase Receptor Type C (PTPRC), PTPRC (gene 5788) (P08575 whole entry, looked up): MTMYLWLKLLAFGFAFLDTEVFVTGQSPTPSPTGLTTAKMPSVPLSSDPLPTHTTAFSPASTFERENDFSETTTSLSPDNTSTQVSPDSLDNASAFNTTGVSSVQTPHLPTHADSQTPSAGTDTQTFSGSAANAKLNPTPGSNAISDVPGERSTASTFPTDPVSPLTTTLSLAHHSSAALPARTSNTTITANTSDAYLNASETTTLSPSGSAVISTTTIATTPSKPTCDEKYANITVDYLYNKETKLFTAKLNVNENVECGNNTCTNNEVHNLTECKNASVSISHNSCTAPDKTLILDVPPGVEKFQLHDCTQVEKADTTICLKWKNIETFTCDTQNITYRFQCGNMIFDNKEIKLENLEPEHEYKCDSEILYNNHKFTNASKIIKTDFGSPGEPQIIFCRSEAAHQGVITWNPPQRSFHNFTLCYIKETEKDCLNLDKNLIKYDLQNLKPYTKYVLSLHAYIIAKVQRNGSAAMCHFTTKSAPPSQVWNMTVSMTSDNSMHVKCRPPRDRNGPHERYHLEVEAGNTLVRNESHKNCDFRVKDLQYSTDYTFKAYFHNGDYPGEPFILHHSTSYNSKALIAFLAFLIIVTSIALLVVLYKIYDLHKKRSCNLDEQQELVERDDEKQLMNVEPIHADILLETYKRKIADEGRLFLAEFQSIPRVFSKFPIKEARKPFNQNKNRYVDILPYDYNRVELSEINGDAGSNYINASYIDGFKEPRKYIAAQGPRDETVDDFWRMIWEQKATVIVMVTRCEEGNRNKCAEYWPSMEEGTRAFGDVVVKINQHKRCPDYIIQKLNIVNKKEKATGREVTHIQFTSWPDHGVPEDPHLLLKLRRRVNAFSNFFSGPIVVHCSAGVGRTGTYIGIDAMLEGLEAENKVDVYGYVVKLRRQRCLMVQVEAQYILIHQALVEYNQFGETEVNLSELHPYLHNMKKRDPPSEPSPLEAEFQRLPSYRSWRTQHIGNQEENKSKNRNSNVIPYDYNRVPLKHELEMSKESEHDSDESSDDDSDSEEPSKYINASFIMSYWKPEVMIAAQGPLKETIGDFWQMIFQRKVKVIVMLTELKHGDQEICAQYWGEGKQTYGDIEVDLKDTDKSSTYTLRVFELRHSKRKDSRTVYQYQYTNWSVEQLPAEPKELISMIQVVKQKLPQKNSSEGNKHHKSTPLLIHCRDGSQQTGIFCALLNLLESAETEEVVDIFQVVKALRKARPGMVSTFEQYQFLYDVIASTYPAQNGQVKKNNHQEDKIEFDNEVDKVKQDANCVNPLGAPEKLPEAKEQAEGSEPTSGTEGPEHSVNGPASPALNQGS
# Sequence of human Matrix Metalloproteinase-1 (MMP1), MMP1 (gene 4312) (P03956 whole entry, looked up): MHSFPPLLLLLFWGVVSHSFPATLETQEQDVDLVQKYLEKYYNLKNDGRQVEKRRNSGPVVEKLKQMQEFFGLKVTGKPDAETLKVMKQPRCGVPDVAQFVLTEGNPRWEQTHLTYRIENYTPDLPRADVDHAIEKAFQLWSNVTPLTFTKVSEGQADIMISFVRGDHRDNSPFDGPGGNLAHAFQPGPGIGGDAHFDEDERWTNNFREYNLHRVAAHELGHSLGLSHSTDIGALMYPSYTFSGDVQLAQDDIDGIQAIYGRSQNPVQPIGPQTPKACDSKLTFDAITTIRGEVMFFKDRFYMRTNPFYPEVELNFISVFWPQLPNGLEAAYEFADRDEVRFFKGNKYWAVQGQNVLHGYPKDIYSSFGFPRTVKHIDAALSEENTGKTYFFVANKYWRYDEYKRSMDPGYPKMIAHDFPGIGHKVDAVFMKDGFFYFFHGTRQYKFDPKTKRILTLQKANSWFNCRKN
# Sequence of human Tyrosine Protein Kinase Receptor Tie-2 (Tie2), TEK (gene 7010) (Q02763 whole entry, looked up): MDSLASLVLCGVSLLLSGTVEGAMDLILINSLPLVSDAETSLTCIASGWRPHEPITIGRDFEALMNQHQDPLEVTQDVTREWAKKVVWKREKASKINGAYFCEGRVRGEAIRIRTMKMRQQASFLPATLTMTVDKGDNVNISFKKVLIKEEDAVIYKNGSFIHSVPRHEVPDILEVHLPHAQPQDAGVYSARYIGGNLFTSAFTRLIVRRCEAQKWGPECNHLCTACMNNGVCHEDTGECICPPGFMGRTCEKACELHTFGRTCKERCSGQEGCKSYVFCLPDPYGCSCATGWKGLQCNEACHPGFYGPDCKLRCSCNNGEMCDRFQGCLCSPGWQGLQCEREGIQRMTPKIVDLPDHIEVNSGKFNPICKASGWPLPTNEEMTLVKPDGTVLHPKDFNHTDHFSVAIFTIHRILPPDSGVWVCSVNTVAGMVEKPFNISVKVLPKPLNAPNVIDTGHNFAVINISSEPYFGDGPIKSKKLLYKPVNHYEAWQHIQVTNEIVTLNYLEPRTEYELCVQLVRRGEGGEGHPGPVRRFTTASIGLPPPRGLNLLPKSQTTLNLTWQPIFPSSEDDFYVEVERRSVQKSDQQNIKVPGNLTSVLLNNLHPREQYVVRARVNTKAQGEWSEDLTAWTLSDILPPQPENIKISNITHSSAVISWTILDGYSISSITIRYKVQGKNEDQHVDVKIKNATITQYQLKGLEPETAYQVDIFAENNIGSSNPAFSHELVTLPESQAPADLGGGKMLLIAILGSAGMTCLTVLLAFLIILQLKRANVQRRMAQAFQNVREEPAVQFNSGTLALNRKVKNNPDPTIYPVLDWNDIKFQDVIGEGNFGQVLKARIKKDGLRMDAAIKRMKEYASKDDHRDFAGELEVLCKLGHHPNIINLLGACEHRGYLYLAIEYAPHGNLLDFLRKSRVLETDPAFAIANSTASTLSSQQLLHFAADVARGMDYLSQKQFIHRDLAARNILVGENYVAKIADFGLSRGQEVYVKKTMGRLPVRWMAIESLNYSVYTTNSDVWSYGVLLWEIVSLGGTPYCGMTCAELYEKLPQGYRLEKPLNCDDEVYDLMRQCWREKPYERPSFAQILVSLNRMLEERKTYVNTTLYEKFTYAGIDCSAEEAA
# Sequence of bovine Gamma-Aminobutyric Acid Type A Receptor BDZ, alpha 1 site (GABARa1), GABRA1 (gene 780973) (P08219 whole entry, looked up): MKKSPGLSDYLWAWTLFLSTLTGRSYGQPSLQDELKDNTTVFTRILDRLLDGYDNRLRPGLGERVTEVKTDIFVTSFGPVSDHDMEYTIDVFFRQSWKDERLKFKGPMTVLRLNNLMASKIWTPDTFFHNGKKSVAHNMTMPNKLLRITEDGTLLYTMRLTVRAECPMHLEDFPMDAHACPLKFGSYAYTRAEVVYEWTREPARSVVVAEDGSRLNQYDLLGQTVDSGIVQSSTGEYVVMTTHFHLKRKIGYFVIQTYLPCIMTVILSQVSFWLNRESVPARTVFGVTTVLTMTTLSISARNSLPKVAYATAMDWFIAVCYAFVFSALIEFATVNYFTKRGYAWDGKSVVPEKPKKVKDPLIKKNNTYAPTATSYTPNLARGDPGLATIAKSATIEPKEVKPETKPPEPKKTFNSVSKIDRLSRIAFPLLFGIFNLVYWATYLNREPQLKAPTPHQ
# Sequence of human Protein Tyrosine Phosphatase Non-receptor Type 2 (PTPN2), PTPN2 (gene 5771) (P17706 whole entry, looked up): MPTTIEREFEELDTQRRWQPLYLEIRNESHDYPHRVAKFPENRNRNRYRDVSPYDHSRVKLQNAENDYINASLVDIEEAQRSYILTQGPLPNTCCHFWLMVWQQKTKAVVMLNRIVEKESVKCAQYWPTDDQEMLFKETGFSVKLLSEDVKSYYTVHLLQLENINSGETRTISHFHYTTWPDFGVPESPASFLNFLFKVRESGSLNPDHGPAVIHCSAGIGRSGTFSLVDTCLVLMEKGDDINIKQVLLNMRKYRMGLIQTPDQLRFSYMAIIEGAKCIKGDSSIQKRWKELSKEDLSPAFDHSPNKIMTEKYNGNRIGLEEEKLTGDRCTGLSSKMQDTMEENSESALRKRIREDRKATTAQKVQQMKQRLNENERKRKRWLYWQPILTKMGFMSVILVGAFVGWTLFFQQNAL
# Sequence of rat Oxytocin Receptor (OXT), Oxtr (gene 25342) (P70536 whole entry, looked up): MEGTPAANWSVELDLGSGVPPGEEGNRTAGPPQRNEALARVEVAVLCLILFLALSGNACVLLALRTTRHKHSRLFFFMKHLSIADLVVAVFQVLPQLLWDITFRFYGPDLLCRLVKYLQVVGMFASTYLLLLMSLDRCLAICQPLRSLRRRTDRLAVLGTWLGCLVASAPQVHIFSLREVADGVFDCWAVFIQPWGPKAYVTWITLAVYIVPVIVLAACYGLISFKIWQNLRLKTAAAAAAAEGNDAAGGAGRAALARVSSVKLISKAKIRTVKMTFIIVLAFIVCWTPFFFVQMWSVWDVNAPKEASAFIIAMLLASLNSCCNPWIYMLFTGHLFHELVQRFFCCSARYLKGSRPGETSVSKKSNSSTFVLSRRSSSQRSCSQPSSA
smiles,measurement,setting,value
c1ccc(C(O[C@@H]2CCCN(CCc3ccc4c(c3)OCO4)C2)c2ccccc2)cc1,AC50,[1],8.81 µM (active)
same,outcome,[2],inactive
same,AC50,[3],22 µM (active)
same,AC50,[4],20.5 µM (active)
Cc1ccccc1S(N)(=O)=O,outcome,[5],inactive
CC1(C)CC(N=C=O)CC(C)(CN=C=O)C1 (stereo not drawn),AC50,[6],25 µM (active)
Clc1cc(Cl)c(Cl)cc1Cl,outcome,[1],inactive
same,outcome,[7],inactive
O=S(=O)(O)c1ccc(N=Nc2c(O)ccc3cc(S(=O)(=O)O)ccc23)cc1,outcome,[8],inactive
same,outcome,[9],inactive
CN(C[C@@H](CC[N+]12CCC(C3CCCCC3)(CC1)CC2)c1ccc(Cl)c(Cl)c1)C(=O)c1cc(C(F)(F)F)cc(C(F)(F)F)c1,outcome,[8],inactive
same,AC50,[10],36.8 µM (active)
same,outcome,[7],inactive
same,AC50,[11],16.5 µM (active)
Nc1ccc(N)c([N+](=O)[O-])c1,outcome,[12],inactive
O=C(O)c1cccc(C(=O)O)c1,outcome,[10],inactive
Cc1cc2c(cc1C(F)(F)F)N(C(=O)Nc1ccc(Oc3cccnc3C)nc1)CC2,AC50,[13],6.86 µM (active)
NC(=O)NN=Cc1ccc([N+](=O)[O-])o1,AC50,[8],11.3 µM (active)
O=c1ccc2ccccc2o1,AC50,[10],6.56 µM (active)
c1ccc2ncccc2c1,outcome,[13],inactive
O=C(O)c1ccccc1C(c1ccc(O)cc1)c1ccc(O)cc1,outcome,[13],inactive
same,outcome,[14],inactive
CC(=O)OCCC(C)C,outcome,[15],inactive
same,outcome,[16],inactive
c1ccc(Nc2ccccc2)cc1,outcome,[17],inactive
c1ccc2n[nH]nc2c1,outcome,[17],inactive
ClC1=C(Cl)C(Cl)(Cl)C(Cl)=C1Cl,AC50,[8],10.9 µM (active)
[O-]n1ccccc1=S.[O-]n1ccccc1=S.[Zn+2],outcome,[15],inactive
